We go through one compound from PubChem BioAssay AID504400 (The Scripps Research Institute Molecular Screening Center, 2011).

Calls of active or inactive are those of the source. The rule behind the calls is not given here.

The assay relates to Rolipram. The assay can be described thus: CYP450 and receptor off-target profile – biochemical, Ricerca HitProfilingScreen, selectivity assay for S1P4 agonist project, late-stage follow-up (AID 504400). As to conditions: Ricerca radioligand binding/enzyme panel plus CYP450, at 10 µM, stronger effect = higher value.

A word on the inhibition: it is the relative decrease from the control value, in per cent.

In the case of `Clc1ccc(OCCOc2ccc(Br)nc2Br)c(Cl)c1`, the inhibition is -3% (inactive).
